This is a sample that favours compounds with a hit; in the whole collection about 3.9% have one here.
BoNT F protease = inhibitors of Botulinum neurotoxin F light chain protease | Multiplex microsphere protease cleavage assay, flow cytometry | inhibition, % at 10 µM | hit rate 0.22% among 360,000; in the data active = inhibition above about 35%, passing the limit was not always enough; inconclusive = no clear call, values can overlap the other calls; also: plate controls were buffer without enzyme for full effect and enzyme alone for no effect
Anthrax LF inh2 = anthrax lethal factor protease inhibition | P15917 | multiplex microsphere protease cleavage assay, LF | inhibition, % at 10 µM | hit rate 0.12% among 360,000 | AID 588501; also: plate controls were buffer without enzyme for full effect and enzyme alone for no effect
BoNT A protease = blocks Botulinum neurotoxin A light chain protease; multiplex microsphere protease substrate cleavage, flow cytometry; inhibition, % at 10 µM; hit rate 0.17% among 360,000; also: plate controls were buffer without enzyme for full effect and enzyme alone for no effect
MazEF act = MazEF (E. coli) toxin RNase activation; P0AE70; FAM/BHQ RNA-DNA oligo cleavage fluorescence, 5 h; activation, % at 20 µM; hit rate 0.32% among 350,000; in the data active = activation above about 50%
Target sequence (P0AE70 whole entry, looked up): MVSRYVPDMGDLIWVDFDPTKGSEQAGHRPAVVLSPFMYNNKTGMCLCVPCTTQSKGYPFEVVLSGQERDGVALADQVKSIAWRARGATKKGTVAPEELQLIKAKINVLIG
Autofluor counter = flagged as autofluorescent in microsphere protease counterscreen; hit rate 3.1% among 360,000; AID 624483; compound autofluorescence counterscreen, microsphere flow cytometry; stronger effect = higher value; fluorescence intensity (no concentration beside the values); in the data active = fluorescence intensity above about 16000; inconclusive = no clear call, values can overlap the other calls
Vc quorum ag = inducers of Vibrio cholerae quorum light production without autoinducers. V. cholerae BH1578 lux reporter, luminescence, 6 h. activation, % at 18.7 µM. hit rate 0.16% among 350,000; in the data active = activation mostly above about 9.7%, no sharp cut-off; inconclusive = no clear call, values can overlap the other calls; inactive = mostly below about 3.7%
Numbers without * were called inactive; i = inactive; ? = inconclusive; . = no result given. Rule as the data show it, unless noted: active = inhibition above about 30%; inconclusive = no clear call, values can overlap the other calls; inactive = below that.

SMILES	BoNT F protease	Anthrax LF inh2	BoNT A protease	MazEF act	Autofluor counter	Vc quorum ag
Cc1ccc(-c2noc(CCCC(=O)NCC3CCCO3)n2)cc1 (centres undefined)	8.4	1.6	2.2	-1.2	4915	-0.3
CCN(CC)S(=O)(=O)c1cccc(C(=O)NC(C)C(c2cccs2)N2CCCC2)c1 (centres undefined)	4.4	4.5	0.9	3.0	17341*	-0.3
Cc1ccc(C2C(C(=O)c3ccco3)=C(O)C(=O)N2c2nnc(C)s2)cc1 (centres undefined)	-14.0	-2.1	-0.2	22.4	4287	-0.3
COc1ccccc1NC(=O)CN1CCN(Cc2ccccc2)CC1	-4.8	-5.1	-1.5	-3.9	16872*	i
CCCn1c(SCC(=O)NC(C)(C)C)nnc1-c1ccco1	-9.8	-6.8	0.7	3.5	4753	-0.5
O=C(NCc1cccc(Br)c1)C1CC(c2ccccc2[N+](=O)[O-])=NO1 (centres undefined)	-2.5	6.4	-0.1	6.0	4133	-1.3
O=C(O)c1ccc(N2C(=O)CC(N3CCN(c4ccc(Cl)cc4)CC3)C2=O)cc1 (centres undefined)	?	-8.6	0.1	-0.3	3771	2.3
COc1ccc(C(=O)c2ccc3oc(-c4ccc(OC)cc4)c(-c4ccc(O)cc4)c3c2)cc1	-2.1	-7.6	0.3	-5.4	3596	0.4
O=C(C[C@H]1C(=O)N(CCc2ccccc2)C[C@@H]1c1ccccc1)Nc1ccccc1	1.4	0.4	0.4	-3.8	3553	i
O=[N+]([O-])c1ccc(NC2CCCC2)c2ccncc12	-15.6	-5.8	4.4	62.0*	3801	-0.1
O=C(O)c1cc2cc(Cl)ccc2oc1=O	2.7	-1.5	1.2	1.0	22395*	i
COc1ccc2[nH]c3c(=O)n(CCCCC(=O)NCCC(C)C)c(=S)[nH]c3c2c1	-3.1	1.0	0.4	-0.2	4152	i
CCC(C)NCCOCCOc1ccc(Cl)cc1Br (centres undefined)	35.1*	-7.3	5.1	-23.1	4372	i
C=CC(=O)N=c1sc2ccccc2n1-c1ccccc1	-7.4	6.5	0.1	-12.1	4086	-0.3
CNC(=O)c1ccc(-c2cc(C(F)(F)F)nn2C)s1	-2.4	?	4.1	-2.5	3515	0.2
O=C(/C=C/c1ccccc1)N1CCN(C(=O)c2ccco2)CC1	0.3	1.5	0.2	4.2	8132	-1.0
COC(=O)CSc1nnc(-c2ccc(S(=O)(=O)NCc3ccccc3Cl)cc2)o1	0.8	-0.5	1.0	-1.8	21867*	i
O=C(NC1CCCCC1)C1CCCN1S(=O)(=O)c1cccc2nsnc12 (centres undefined)	6.2	3.3	-0.4	9.7	9197	-0.2
CN1/C(=C\C(=S)NC(=O)c2ccccc2Cl)C(C)(C)c2ccccc21	2.0	17.5	38.3*	10.2	4289	i
CC(=O)Nc1ccc(-n2cnnn2)cc1	10.9	-0.6	0.6	1.6	4511	-0.1
CCCCN1C(=O)c2ccc(C(=O)NCc3ccco3)cc2C1=O	2.8	-5.9	-0.5	-6.0	5973	i
Cn1cncc1C#Cc1ccc2cc(C(C)(C)O)oc(=O)c2c1	-2.2	6.7	-0.3	-6.7	4204	i
Cc1cc2n(n1)C(c1ccc(N(C)C)cc1)Nc1ccccc1-2 (centres undefined)	-4.8	-2.2	-2.8	2.8	20611*	-2.2
CCN1C(=NCCCOC(C)C)N[C@@H](CCc2ccccc2)[C@H](C(=O)NCCCOC(C)C)[C@H]1C	-9.6	0.9	1.3	-7.1	3578	i
Cc1nc(-c2cccc(NS(C)(=O)=O)c2)cs1	4.2	-7.2	2.4	-0.8	?	-0.2
SMILES	BoNT F protease	Anthrax LF inh2	BoNT A protease	MazEF act	Autofluor counter	Vc quorum ag
CC(=O)Oc1cccc2c1C(=O)c1c(OC(C)=O)cc(C(=O)O)cc1C2=O	-4.0	-11.1	-0.3	257.0*	5835	-3.0
CCCCN(C(=O)CSCC(=O)Nc1ccc(C)cc1)c1c(N)n(Cc2ccccc2)c(=O)[nH]c1=O	19.6	1.8	9.6	5.2	3455	12.5
O=C(Nc1cc(Cl)cc(Cl)c1)C1CCC(=O)N1Cc1ccccc1Cl (centres undefined)	1.7	-6.3	2.7	5.0	21909*	-6.2
Cc1cc(Nc2ccc(Cl)cc2)nc(N)n1	0.4	-3.6	1.2	3.3	21661*	-2.0
COc1ccccc1NC(=O)CNC(=O)c1ccccc1	-7.2	-1.1	-0.3	-5.2	2610	i
COc1ccc(C(=O)NCC(=O)OCC(=O)N2CC(C)CC(C)C2)cc1 (centres undefined)	-388.6	3.0	-19.5	-1.9	17297*	i
CCCOc1ccc(CN(C)c2ncnc(N)n2)cc1	?	-8.8	1.4	4.6	3272	i
Cc1ccccc1CN1CCN(Cc2cc(=O)c3ccccc3[nH]2)CC1CCO (centres undefined)	28.9	-14.0	5.5	3.3	4225	-0.3
COc1ccccc1C/C(N)=N/OC(=O)COc1cccc2ccccc12	0.8	-11.8	3.5	-6.2	21885*	i
O=C(NCc1cccnc1)C1CCCN(Cc2cnn(-c3ccccc3)c2-n2cccc2)C1 (centres undefined)	-5.2	0.1	-2.3	-2.5	23887*	-0.3
O=C(Nc1ccc(Cl)cc1)N(Cc1cccnc1)Cc1ccco1	-5.2	-6.2	-1.2	-3.1	9511	1.6
COc1ccc(NC(=O)C2(C)Cc3c(-c4cccc(NC(C)=O)c4)ccnc3O2)cn1 (centres undefined)	-1.9	-5.4	-0.1	.	3680	-0.3
O=C(NCCCn1ccnc1)Nc1ccc(Cl)c(Cl)c1	-15.2	-0.4	-2.8	0.1	10262	.
CCN1C(=O)/C(=C/N2CCc3ccccc3C2)SC1=S	?	-4.9	-49.5	-3.7	16177*	-1.3
COc1ccc(C(C)C)cc1S(=O)(=O)Nc1ccc(Cl)cn1	-3.2	-1.9	?	-8.5	22386*	i
CC(C)CNS(=O)(=O)c1ccc(CCC(=O)N2CCN(Cc3ccc4c(c3)OCO4)CC2)cc1	.	.	.	7.2	.	-0.4
CC1COc2ccccc2N1S(=O)(=O)c1cc(Cl)ccc1Cl (centres undefined)	15.1	-7.3	-0.8	0.0	3316	i
Cc1ccc2[nH]c(=O)c(CN(CCO)C(=O)N(C)C)cc2c1	-8.5	-1.5	-5.6	-2.0	17576*	i
O=C(COC(=O)c1cccnc1)c1ccc(Cl)cc1	0.0	0.0	0.2	4.9	19665*	0.1
COCCCN1C(=O)c2ccccc2C1C(=O)NC1CCCCCC1 (centres undefined)	1.3	1.4	2.2	-2.1	22972*	i
N/C(=N\O)c1cn(Cc2ccccc2Cl)c2ccccc12	-16.9	-11.7	-0.5	8.1	3668	-0.3
c1ccc(-c2csc(N3CCOCC3)n2)cc1	-5.9	-1.2	-1.1	3.4	6646	-0.3
COc1ccccc1NC(=O)CNS(=O)(=O)c1ccccc1	-5.6	1.1	?	-0.7	21927*	i
O=C(NCCN1CCN(Cc2ccccc2Cl)CC1)Nc1ccccc1	1.2	0.9	1.6	5.2	23034*	i
